Screening data from PubChem.
This is a sample that favours compounds with a hit; in the whole collection about 2.5% have one here.
Casp1 inh – blocks human caspase-1 allosterically or competitively. P29466. Caspase-1 enzyme, Ac-WEHD-AFC fluorogenic rate. Potency, µM (doses to about 57.5 µM), for inactives: at the highest dose activity change, negative = inhibition, actives largely listed as inhibitors. 0.03% of 75,000 active. AID 900;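 note: plate controls were vehicle for no effect and no substrate for full effect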
IkB sig inh – inhibitors of IkB signaling in ABC-DLBCL cells; ABC-DLBCL IkBa-CBG/CBR dual luciferase ratio, 4 h; response scale: scaled: untreated 0%, proteasome inhibitor 100%; Potency, µM (series often up to 57.1 µM), inactives show at the highest dose IkBa stabilization activation; 0.04% of 110,000 active; active = well fitted curve in the direction sought with a large enough effect in the signal ratio, not every such curve was filed as active; inconclusive = small, poorly fitted or top-dose-only effect, or a change in a side signal; the % refers to the signal ratio;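 note: the direction sought is a rising ratio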
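Luminescence ratio of IκBα-fused green versus native red beetle luciferase in OCI-Ly3 cells, 4 h post-doxycycline with compound; red signal alone, scaled from basal (0%) to zero light (-100%), flagged nonspecific or cytotoxic effects.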
p53ts 32C tox – cytotoxicity in p53ts cells at permissive temperature; H1299-p53A138V at 32C, ATP luminescence viability, 24 h; Potency, µM (doses to about 46.1 µM), for the others: at the top dose activity change, negative = cytotoxicity, most hits filed as cytotoxic; 0.93% of 130,000 active; AID 924;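 note: 0% = DMSO and -100% = full killing by reference compound; nearly all actives have a fitted effect of over 55% in size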
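ATP-content luminescence (ATPlite) read-out after 24 h compound exposure at 32C in H1299-p53A138V cells (600/well). Tested up to 46 uM. Normalized to DMSO (0%) and 100 uM tamoxifen (100% killing); Hill-fit AC50.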
Casp7 inh – blocks human caspase-7 allosterically or competitively; P55210; recombinant caspase-7, Ac-DEVD-AFC fluorescence rate; Potency, µM (highest dose often 57.5 µM), inactives show top-dose activity change, negative = inhibition, usual class: inhibitors; 0.02% of 75,000 active; AID 889; active = well fitted inhibition curve with a large enough effect in the main read-out, with a control signal flat, not every such curve was filed as active; inconclusive = small, poorly fitted or top-dose-only effect, or a change in a side signal; note: % of control where 0% means no effect
p53ts 39C tox – kills p53ts cells at the nonpermissive temperature; H1299-p53A138V viability at 39C, ATP luminescence, 24 h; 1.5% of 130,000 active; Potency, µM (top dose mostly 46.1 µM), without a hit: top-dose activity change, negative = cell killing, most hits filed as cytotoxic; AID 902; note: % is set by controls: 0 for no effect and ±100 for the full control effect; nearly all actives have a fitted effect of over 55% in size
Luciferase inh – inhibitors of firefly luciferase; AID 411; Potency, µM (titrated, usually from 57.1 µM), for the others: at the top dose activity change, negative = inhibition, hits mostly inhibitors; purified firefly luciferase, luminescence, 8 min; 2.2% of 72,000 active; note: % is set by controls: 0 for no effect and ±100 for the full control effect; nearly all actives have a fitted effect of over 40% in size
Target sequence (P08659 whole entry, looked up): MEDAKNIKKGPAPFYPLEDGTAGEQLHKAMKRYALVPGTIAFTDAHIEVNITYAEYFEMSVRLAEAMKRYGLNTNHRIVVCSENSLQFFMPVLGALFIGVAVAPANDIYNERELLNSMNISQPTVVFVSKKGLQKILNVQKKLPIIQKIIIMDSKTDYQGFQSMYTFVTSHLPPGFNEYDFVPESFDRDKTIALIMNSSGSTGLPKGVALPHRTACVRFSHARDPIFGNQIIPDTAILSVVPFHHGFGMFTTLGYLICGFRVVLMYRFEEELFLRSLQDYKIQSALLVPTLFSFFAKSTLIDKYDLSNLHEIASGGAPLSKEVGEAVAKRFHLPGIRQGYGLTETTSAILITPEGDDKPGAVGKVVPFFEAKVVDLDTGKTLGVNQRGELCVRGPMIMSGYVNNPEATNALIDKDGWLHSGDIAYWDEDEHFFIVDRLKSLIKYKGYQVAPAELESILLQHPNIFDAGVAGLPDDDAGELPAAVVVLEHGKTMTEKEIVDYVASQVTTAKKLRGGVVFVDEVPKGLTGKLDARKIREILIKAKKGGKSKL
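Titration-based qHTS; buffer 50 mM imidazole pH 7.2, 50 mM KCl, 7 mM MgCl2, 10 uM ATP, 0.01% Tween 20, 0.05% BSA; luciferase/luciferin detector mix added after compound; 8 min, ambient; luminescence.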
An asterisk follows results filed as active; ? = inconclusive; . = no result shown; ! = a repeat was not active; [ ] = remark or other dose. Unless noted, calls come from the whole dose curve; as a rule, active = well fitted curve in the direction sought with a large enough effect; inconclusive = small, poorly fitted or top-dose-only effect, or another doubt; inactive = no such curve, though single readings can be large; an effect the other way counts as inactive or inconclusive. Potency is the fitted concentration of half-maximal effect.

SMILES | Casp1 inh | IkB sig inh | p53ts 32C tox | Casp7 inh | p53ts 39C tox | Luciferase inh
c1ccc(-c2noc(COc3ccc4c(c3)OCO4)n2)cc1 | -1.3% | -1.1% | -2.7% | -0.5% | 2.5% | -11.0%
Cc1ccc(-n2nc(C)c(C(=O)NCCCN3CCN(c4ccccc4F)CC3)c2-n2cccc2)cc1 | . | ? | -9.2% | . | 12.6µM* | .
CCOc1ccccc1NC(=O)c1sc2nc(-c3ccc(OC)cc3)ccc2c1N | . | -1.0% | 6.31µM* | . | 3.98µM* | .
Cc1cc(NC(=O)CCS(=O)(=O)c2nc(-c3ccccc3)cc(C(F)(F)F)n2)no1 | -2.7% | ? | ? | -2.4% | ? | -0.7%
Cc1ccc2nc(-c3cccc(S(=O)(=O)N(C)C)c3)cn2c1 | -2.5% | -3.0% | ? | 1.0% | ? | 12.6µM*
O=C(OCC(=O)N1CCc2ccccc21)c1ccccc1 | 1.7% | ? | -8.8% | 6.5% | -5.9% | 20µM*
c1ccc(Nc2nc3ccccc3[nH]2)nc1 | 1.3% | ? | -10.7% | -1.6% | -6.9% | 20µM*
CN1CCN(CCCN2c3ccccc3Sc3ccc(Cl)cc32)CC1 | -3.9% | -0.4%[25.6 µM] | 15.8µM*! | -3.3% | 20µM* | -0.5%[25.5 µM]
O=C(CCS(=O)(=O)c1nc(-c2cccs2)cc(C(F)(F)F)n1)Nc1ccc(Br)cc1 | . | -2.6% | ? | . | ? | .
Nc1ccc(N=Nc2ccc(-c3ccc(O)cc3)cc2)c2ccc(S(=O)(=O)O)cc12 | -0.2%[11.5 µM] | -3.3%[11.4 µM] | 1.1%[9.22 µM] | -4.7%[11.5 µM] | 2.7%[9.22 µM] | 3.16µM*
CCSc1ccc2c(c1)N(CCCN1CCN(C)CC1)c1ccccc1S2 | -1.9%[25.7 µM] | 1.2%[25.6 µM] | 6.7%[20.6 µM] | 0.9%[25.7 µM] | -1.5%[20.6 µM] | -6.1%[25.5 µM]
CCOc1ccc(OCC)c(NC(=O)C2CCCN(S(=O)(=O)c3ccc4c(c3)oc(=O)n4C)C2)c1 (configuration not stated) | . | ? | -3.6% | . | 7.5% | .
CCc1ccccc1OC[C@@H](O)CN[C@H]1CCCc2ccccc21 | 2.1% | ? | 31.6µM* | -0.3% | 20µM* | -14.2%
CSc1nn(Cc2cccc(Cl)c2)c(N(C(C)=O)C(C)=O)c1S(=O)(=O)c1ccccc1 | . | -7.5% | 9.5% | . | 20µM* | .
CCOc1ccc(C2Nc3c(C)cccc3-c3cc(C)nn32)cc1 (configuration not stated) | . | ? | 16.6% | . | -8.6% | .
CCOC(=O)c1ccc(NC(=O)C2=C(C)Nc3nc(CCCO)nn3C2c2cccc(C)c2)cc1 (configuration not stated) | -2.3% | 3.7% | -10.4% | -1.8% | -14.0% | 0.7%
CCCn1c2ccccc2c2cnn(CC(=O)NCC3CCN(Cc4ccc(F)cc4)CC3)c(=O)c21 | . | . | -13.6% | . | . | .
Cc1ccc(NC(=O)c2cc(C)n(-c3ccccc3)c2C)cc1 | . | . | . | . | 7.08µM* | .
COc1cc(NC(=O)CC(C)C)ccc1NC(=O)c1ccco1 | -0.2% | 0.7% | ? | -0.3% | -28.9% | 15.8µM*
CCNC(=O)c1nc[nH]c1C(=O)NCC | 3.2% | 0.5% | -1.6% | 1.3% | -4.8% | 0.9%
Cc1ccc([C@@H]2C3COCC=C3C(C#N)=C(N)C2(C#N)C#N)o1 (some centres not stated) | . | 0.6% | 3.8% | ? | 8.8% | -2.7%
COc1ccc(CNC(=O)c2cc(-c3ccc(OC)c(OC)c3)nc3n[nH]c(-c4ccc(C)cc4)c23)cc1 | . | -0.4% | 3.0% | . | -19.7% | .
COc1cc(NS(=O)(=O)c2ccc(C)cc2)c2ncccc2c1 | -1.3% | 1.26µM* | 8.5% | -2.4% | -20.5% | 0.7%
COc1ccc(N2CCN(C(=O)COc3ccc4ccccc4c3)CC2)cc1 | 0.5% | 0.9% | 10.7% | -0.4% | 4.4% | -0.2%
Cc1cc(N2CCN(C(c3ccccc3)c3ccccc3)CC2)n2ncnc2n1 | -2.3% | 1.5% | 12.3% | -0.3% | 8.4% | 3.6%
SMILES | Casp1 inh | IkB sig inh | p53ts 32C tox | Casp7 inh | p53ts 39C tox | Luciferase inh
CCOCc1cc(CN2CCN(c3cccc(Cl)c3)CC2)c(O)c2ncccc12 | . | 23.2% | -7.3% | . | 3.16µM* | .
Oc1cc(O)cc(/C=C\c2ccc(O)c(O)c2)c1 | ? | 3.1% | 12.6µM* | -7.7% | ? | 12.6µM*
N#Cc1cnc(Nc2nc3ccccc3o2)nc1-c1ccccc1 | -2.1% | -5.6% | 5.8% | 0.7% | 5.8% | 2.3%
CC(C)CC(=O)Nc1cccc(-c2cn3ccsc3n2)c1 | -0.3% | -0.1% | ? | -0.3% | ? | 15.8µM*
CC(=O)Nc1ccc2oc(-c3ccccc3Br)nc2c1 | -0.8% | -0.2% | ? | -1.4% | ? | 10µM*
COc1ccc(NC(=O)Nc2ccc(OCC(=O)N3CCOCC3)cc2)cc1OC | -0.2% | 0.0% | ? | 1.1% | ? | 12.6µM*
COC(=O)CCn1nnc(-c2ccc(C(C)C)cc2)n1 | -0.1% | ? | ? | -0.8% | ? | 12.6µM*
CCNC(=O)c1ccc2c(c1)nc1n2CCCCC1 | . | 0.3% | ? | . | ? | .
O=C(c1cc2ccc3cccnc3c2[nH]1)N1CCN(c2cccc(Cl)c2)CC1 | . | 9.7% | 6.1% | . | 44.5% | .
Cc1ccccc1CCNC(=O)c1ccc2c(c1)nc1n2CCC(C)C1 (configuration not stated) | . | -1.3% | 12.6µM* | . | 12.6µM* | .
O=C1C(=O)N(Cc2ccc(Cl)c(Cl)c2)c2ccccc21 | -5.4% | ? | ? | -16.1% | 6.31µM* | 0.9%
Cc1sc(NC(=O)c2ccc(Cl)s2)c(C(N)=O)c1C | ? | 4.8% | ? | ? | ? | 10µM*
Cc1nc(NC(=O)c2ccccc2)sc1-c1csc(N)n1 | 0.6% | ? | -24.6% | -4.1% | -23.4% | 15.8µM*
C=CCNc1nc2c3ccccc3n(C(C)=O)c2s1 | -6.8% | ? | -23.2% | -3.7% | -21.0% | 20µM*
O=C(CCc1ccccc1)Nc1ccc(NC(=O)c2ccco2)cc1 | -2.6% | -1.4% | 3.4% | 1.7% | -8.2% | -4.7%
COc1ccc(CNC(=O)c2nc(SC(C)C)ncc2Cl)cc1 | . | ? | 0.7% | . | -24.3% | .
O=C(Nc1ccc2c(c1)ncn2-c1ccccc1)c1ccco1 | 1.8% | ? | -21.9% | -2.1% | ? | 12.6µM*
CCOC(=O)CNC(=O)c1sc(NC(=O)c2ccccc2)nc1C | . | . | -8.0% | . | -6.7% | .
O=C(NCc1ccc2c(c1)OCO2)c1ccc(NC(=O)C2CCCO2)cc1 (configuration not stated) | 1.5% | 2.0% | 3.2% | -0.3% | -3.2% | -3.2%
CCc1nnc(NC(=O)c2nc(S(=O)(=O)Cc3ccc(C)cc3)ncc2Cl)s1 | . | ? | 15.8µM* | . | 6.31µM* | .
O=C(C1CCN(S(=O)(=O)c2cccnc2)CC1)N1CCN(C2CCCC2)CC1 | 3.9% | 0.6% | 1.8% | -0.3% | 4.5% | 2.1%
Cc1ccc(NC(=O)Cn2c(=O)n(-c3ccc(C)cc3)c(=O)c3ccc(C(=O)NCc4ccccc4Cl)cc32)cc1 | . | ? | 6.31µM* | . | 1.26µM* | .
COc1ccc(Cl)cc1S(=O)(=O)N1CCN(C(=O)c2cc(-c3ccc(Br)cc3)n[nH]2)CC1 | . | . | 6.0% | . | . | .
Cc1ccccc1Nc1c(-c2ccc(N3CCOCC3)cc2)nc2ccccn12 | . | ? | 1µM* | . | 1µM* | .
